Hits are enriched below; roughly 9.9% of the tested compounds scored in any of these assays.
IL1B secr inh: qHTS for Inhibitors of Inflammasome Signaling: IL-1-beta AlphaLISA Primary Screen | THP-1 LPS/ATP IL-1B secretion, AlphaLISA, 16 h; hits give low values | activity change, % at 57.5 µM | 360,000 tested, 4.7% active; in the data active means activity change below about -50%; inconclusive means mostly about -30% to -49%; further: on the % scale 0 is the no-effect control and ±100 the full control effect
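Secreted IL-1B measured by AlphaLISA bead assay after 16 h compound exposure of THP-1 cells; compounds (final up to 57.5 uM) added 1 h before LPS (250 ng/mL) and ATP (1.25 mM) stimulation; lower signal means less secretion.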
MCF10A rerep: A quantitative high throughput screen for small molecules that induce DNA re-replication in MCF 10a normal breast cells; 350,000 tested, 2.9% active; Potency, µM (series often up to 46.1 µM), without a hit: top-dose activity, positive = re-replication, most hits filed as activators; MCF 10A DNA re-replication, Hoechst nuclear intensity, 48 h; AID 624296, 2012; further: potency means the concentration at half of the fitted maximal effect; % of control where 0% means no effect; nearly all actives have a fitted effect of over 50% in size
KB-V1 cytotox: qHTS assay for MDR1-selective chemotherapeutics: Primary screen using the drug-selected MDR subline cells KB-V1. 400,000 tested, 3.4% active. Potency, µM (top dose mostly 46.1 µM), hits mostly cytotoxic. KB-V1 MDR cells viability, CellTiter-Glo, 72 h; further: potency means the concentration at half of the fitted maximal effect; on the % scale 0 is the no-effect control and ±100 the full control effect; nearly all actives have a fitted effect of over 60% in size
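Luminescent ATP read-out (CellTiter-Glo, 10 min) measures survival of drug-selected KB-V1 MDR cells after 72 h, 37 degrees C compound exposure. Medium: phenol-red-free DMEM, 10% FBS. Values from fitted concentration-response curves.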
SW480 rerep: A quantitative high throughput screen for small molecules that induce DNA re-replication in SW480 colon adenocarcinoma cells; SW480 DNA re-replication, Hoechst DNA content imaging, 48 h; Potency, µM (series often up to 46.1 µM), for inactives: top-dose re-replication activation, usual class: activators; 340,000 tested, 1.8% active; AID 624297, 2012; further: potency means the concentration at half of the fitted maximal effect; % of control where 0% means no effect; nearly all actives have a fitted effect of over 55% in size
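250 cells/well; 23 nL cpd via pin tool; 48 hr, 37 C, 5% CO2; Hoechst 40 min; imager read of total nuclear intensity, ex 405/em 500-530 nm.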
KB-3-1 cytotox: qHTS assay for MDR1-selective chemotherapeutics: Primary screen using the parental adenocarcinoma cell KB-3-1 | KB-3-1 viability, CellTiter-Glo ATP luminescence, 72 h | Potency, µM (titrated, usually from 46.1 µM), actives largely listed as cytotoxic | 400,000 tested, 1.4% active | AID 1347075, 2019; further: potency means the concentration at half of the fitted maximal effect; on the % scale 0 is the no-effect control and ±100 the full control effect; nearly all actives have a fitted effect of over 60% in size
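Cells are dispensed, compounds pinned in, plates held at 37 °C for 72 h, then CellTiter-Glo is added and luminescence read after 10 minutes. Cell line: parental KB-3-1 in phenol-red-free DMEM, 10% FBS.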
Starred values were filed as active, the others as inactive; i = inactive; u = inconclusive; x = no result given; ! = not active in a repeat. Unless noted, the call rests on the fitted dose curve; in most records, active means well fitted curve in the direction sought with a large enough effect; inconclusive means small, poorly fitted or top-dose-only effect, or another doubt; inactive means no such curve, though single readings can be large; an effect the other way counts as inactive or inconclusive.

SMILES	IL1B secr inh	MCF10A rerep	KB-V1 cytotox	SW480 rerep	KB-3-1 cytotox
COc1cccc(OCc2cc(C3Nc4ccccc4C(=O)N3c3ccccc3)ccc2OC)c1 (centres undefined)	x	x	i	x	u
CCNC(=S)NNC(=O)c1cc(-c2ccc(OCC)cc2)nc2ccccc12	-14.2	29.2%	i	u	u
Cc1c2c(n3c(nc4ccccc43)c1C#N)N(CCCN(C)C)CC2	-22.4	14.6µM*	u	9.2µM*	i
COc1ccc(/C=C2/SC(=O)N(CCNC(=O)C3CCCN3C(=O)c3cccs3)C2=O)cc1 (centres undefined)	-148.8*	2.9%	i	4.2%	i
COc1ccc(C(=O)Nc2c(-c3cccs3)c(=O)c3ccccc3n2C)cc1	-82.1*	16.5%	i	26.0%	u
CC(=NNC1=NCCN1)c1cnn(C2=NCCN2)c1C	4.5	x	i	x	i
CCn1c(=O)c2sccc2n(CC(=O)NCCC2=CCCCC2)c1=O	49.1	u	u	-5.8%	i
CC(=O)Nc1ccc(NC(=O)C(C)Sc2nc3ccccc3c(=O)n2CC2CCCO2)cc1 (centres undefined)	-5.2	-4.8%	i	-8.5%	i
O=C(Nc1nccs1)c1ccc(COc2ccc(Cl)cc2)o1	-3.8	18.3%	u	-3.5%	i
Cc1ccc(S(=O)(=O)N2CCOCC2)cc1NC(=O)COC(=O)c1cnc(Cl)c(Cl)c1	-87.2*	-1.8%	i	-0.3%	i
COc1ccc(OCCCCn2c(C3CC(=O)N(c4cccc(Cl)c4)C3)nc3ccccc32)cc1 (centres undefined)	x	x	i	x	i
Cc1ccsc1C(=O)OCC(=O)Nc1sccc1C(N)=O	5.2	13.8%	18.4µM*	-1.1%	i
COCCn1c(=O)[nH]c2cc(C(=O)N3CCN(c4ccc(Cl)cc4)CC3)ccc2c1=O	9.4	u	u	-4.5%	14.6µM*!
S=C(NCc1ccco1)Nc1ccc(Cl)cn1	16.4	1.1%	i	4.0%	i
Cc1c(C(=O)N2CCOCC2)[nH]c2c1C(=O)CC(c1ccccc1Cl)C2 (centres undefined)	-17.0	11.6%	u	15.3%	18.4µM*
Cc1cccc(C(=O)NCCC(=O)Nc2ccc(F)c([N+](=O)[O-])c2)c1	-64.2*	-3.4%	i	3.4%	i
Cc1nc2ccccc2c(N)c1C(=O)/C=C/c1ccccc1	-100.3*	27.5%	i	u	i
Cc1nc(SCC(=O)NCCc2ccccc2)c2oc3ccccc3c2n1	9.8	3.0%	i	6.2%	i
CCNS(=O)(=O)c1ccc(CCC(=O)Nc2cc(Cl)ccc2Oc2ccccc2)cc1	u	4.8%	16.4µM*	2.5%	i
CC(C)c1nc2oc3c(N4CCNCC4)ncnc3c2c2c1CCC2	-12.8	-0.8%	i	-2.8%	i
CCOC(=O)c1sc2nc(C)nc(SC(C)C(=O)NC3CC3)c2c1C (centres undefined)	0.0	0.2%	i	3.8%	i
O=C(CSc1ncnc2ccccc12)Nc1cccc(S(=O)(=O)N2CCCC2)c1	-28.9	u	i	-3.1%	i
Brc1ccc(-c2csc(NNC3=NCCCCC3)n2)cc1	-53.0*	u	i	3.0%	u
CCCCC(=O)NC1CC(=O)N(c2ccc3c(c2)OCCO3)C1 (centres undefined)	x	x	u	x	i
CCN(CC)CCCn1c2c(c(SCC(=O)Nc3ccc(C)c(F)c3)nc1=O)CCC2	-67.5*	4.8%	i	-1.2%	i
COC(=O)C1CCN(C(=O)CN2C(=O)NC(CC(C)C)C2=O)CC1 (centres undefined)	-11.0	-5.0%	i	-10.8%	i
CCOC(=O)C[C@H]1c2cc(C(F)(F)F)ccc2S(=O)(=O)N1Cc1ccccc1	33.5	19.3%	10.3µM*!	-3.7%	i
C[C@H](CO)N1C[C@H](C)[C@@H](CN(C)Cc2ccc(Oc3ccccc3)cc2)Oc2c(NC(=O)c3ccncc3)cccc2C1=O	4.3	22.8%	i	-10.4%	i
CC(=O)Nc1ccc(Nc2ccc(S(=O)(=O)C(F)(F)F)cc2[N+](=O)[O-])cc1	-59.9*	6.7%	i	4.6%	i
